Assay results from PubChem BioAssay AID1159580 (chemical genetic matrix, 2015).
Where “and” joins values, the source holds several entries; their conditions need not be identical. Equal values may be shown once. The whole screen tested about 5,500 compounds, of which about 2,000 (36%) were called active. Roughly 18% stayed inconclusive and do not appear here. No stated cut-off is given here; in the data, active means normalized growth mostly below about 0.91 (no sharp cut-off); inconclusive means no clear call, values can overlap the other calls; inactive means mostly above about 0.92. This is one part of the list.

Test: chemical genetic growth profiling, strain panel (AID 1159580);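 further: tested at 20 µM; growth read once vehicle control cultures reached saturation at 30 °C; 1 = growth at the plate median or of vehicle wells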
Conditions: S. cerevisiae deletion strains, growth OD

Measured: normalized growth

O=C(O)/C=C/C=C/c1ccccc1
0.985 (inactive) and 0.23 (active): locus YJL095W, strain BCK1, stronger effect = lower value
0.967 (inactive) and 0.21 (active): locus YHR030C, strain SLT2, stronger effect = lower value
inactive: locus YBR021W, strain FUR4, stronger effect = lower value 0.862 | locus YBR229C, strain ROT2, stronger effect = lower value 0.983 | locus YCL029C, strain bik1, stronger effect = lower value 0.952 | locus YDL035C, strain GPR1, stronger effect = lower value 0.964 | locus YDL074C, strain BRE1, stronger effect = lower value 0.924 | locus YDL101C, strain DUN1, stronger effect = lower value 0.979 | locus YDL134C, strain PPH21, stronger effect = lower value 0.97 | locus YDL192W, strain arf1, stronger effect = lower value 0.922 | locus YDR101C, strain arx1, stronger effect = lower value 0.938 | locus YDR150W, strain NUM1, stronger effect = lower value 0.966 | locus YDR162C, strain NBP2, stronger effect = lower value 0.943 | locus YDR195W, strain ref2 1.01 | locus YDR388W, stronger effect = lower value 0.931 | locus YEL061C, strain CIN8, stronger effect = lower value 0.977 | locus YER167W, strain BCK2, stronger effect = lower value 0.974 | locus YGL248W, strain PDE1, stronger effect = lower value 0.973 | locus YGR135W, strain pre9, stronger effect = lower value 0.916 | locus YGR229C, strain SMI1, stronger effect = lower value 0.993 | locus YHR079C, strain IRE1 (second series), stronger effect = lower value 0.927 | locus YHR129C, strain ARP1, stronger effect = lower value 0.96 | locus YHR200W, strain rpn10, stronger effect = lower value 0.949 | locus YIL066C, strain RNR3, stronger effect = lower value 0.996 | locus YIL073C, strain SPO22, stronger effect = lower value 1.05 | locus YJL134W, strain LCB3, stronger effect = lower value 0.975 | locus YJL187C, strain SWE1 (second series), stronger effect = lower value 0.975 | locus YJR043C, strain POL32, stronger effect = lower value 0.968
active: locus YAL021C, strain ccr4, stronger effect = lower value 0.827 | locus YAL026C, strain drs2, stronger effect = lower value 0.783 | locus YAL030W, strain snc1, stronger effect = lower value 0.826 | locus YBL061C, strain skt5, stronger effect = lower value 0.826 | locus YBR009C, strain hhf1, stronger effect = lower value 0.83 | locus YBR023C, strain chs3, stronger effect = lower value 0.811 | locus YBR171W, strain sec66, stronger effect = lower value 0.83 | locus YBR231C, strain swc5, stronger effect = lower value 0.804 | locus YBR279W, strain paf1, stronger effect = lower value 0.833 | locus YCL011C, strain gbp2, stronger effect = lower value 0.814 | locus YCL016C, strain dcc1, stronger effect = lower value 0.836 | locus YCL069W, strain vba3, stronger effect = lower value 0.789 | locus YCR088W, strain abp1, stronger effect = lower value 0.764 | locus YDL005C, strain med2, stronger effect = lower value 0.875 | locus YDL040C, strain nat1, stronger effect = lower value 0.861 | locus YDL185W, strain tfp1, stronger effect = lower value 0.818 | locus YDR001C, strain nth1, stronger effect = lower value 0.793 | locus YDR069C, strain doa4, stronger effect = lower value 0.863 | locus YDR137W, strain rgp1, stronger effect = lower value 0.539 | locus YDR159W, strain sac3, stronger effect = lower value 0.596 | locus YDR297W, strain sur2, stronger effect = lower value 0.816 | locus YDR318W, strain mcm21, stronger effect = lower value 0.91 | locus YDR334W, strain swr1, stronger effect = lower value 0.746 | locus YDR335W, strain msn5, stronger effect = lower value 0.766 | locus YDR392W, strain spt3, stronger effect = lower value 0.624 | locus YDR502C, strain sam2, stronger effect = lower value 0.914 | locus YEL003W, strain gim4, stronger effect = lower value 0.836 | locus YEL037C, strain rad23, stronger effect = lower value 0.816 | locus YEL061C, strain CIN8 (second series), stronger effect = lower value 0.763 | locus YER015W, strain faa2, stronger effect = lower value 0.866 | locus YER016W, strain bim1, stronger effect = lower value 0.816 | locus YER110C, stronger effect = lower value 0.887 | locus YER111C, strain swi4, stronger effect = lower value 0.774 | locus YER155C, strain BEM2 (second series), stronger effect = lower value 0.636 | locus YER155C, strain BEM2, stronger effect = lower value 0.899 | locus YFR010W, strain ubp6, stronger effect = lower value 0.803 | locus YGL078C, strain dbp3, stronger effect = lower value 0.806 | locus YGL086W, strain mad1, stronger effect = lower value 0.927 | locus YGL167C, strain pmr1, stronger effect = lower value 0.837 | locus YGL173C, strain kem1, stronger effect = lower value 0.804 | locus YGL227W, strain vid30, stronger effect = lower value 0.761 | locus YGL240W, strain doc1, stronger effect = lower value 0.629 | locus YGL253W, strain hxk2, stronger effect = lower value 0.772 | locus YGR252W, strain gcn5, stronger effect = lower value 0.727 | locus YHR013C, strain ard1, stronger effect = lower value 0.767 | locus YHR027C, strain rpn1, stronger effect = lower value 0.87 | locus YHR079C, strain IRE1, stronger effect = lower value 0.238 | locus YHR094C, strain hxt1, stronger effect = lower value 0.917 | locus YHR142W, strain chs7, stronger effect = lower value 0.713 | locus YIL125W, strain kgd1, stronger effect = lower value 0.786 | locus YIR030C, strain dcg1, stronger effect = lower value 0.914 | locus YJL092W, strain hpr5, stronger effect = lower value 0.79 | locus YJL095W, strain BCK1 (second series), stronger effect = lower value 0.847 | locus YJL115W, strain asf1, stronger effect = lower value 0.762 | locus YJL129C, strain trk1, stronger effect = lower value 0.629 | locus YJL154C, strain vps35, stronger effect = lower value 0.808 | locus YJL164C, strain tpk1, stronger effect = lower value 0.8 | locus YJL166W, strain qcr8, stronger effect = lower value 0.813 | locus YJL168C, strain set2, stronger effect = lower value 0.929 | locus YJL187C, strain SWE1, stronger effect = lower value 0.825
